ChEMBL document CHEMBL1157539, “Thousands of chemical starting points for antimalarial lead identification” (Nature, 2010)

Test system: Plasmodium falciparum
Assay: GSK_TCMDC: Inhibition of Plasmodium falciparum 3D7 in whole red blood cells, using parasite LDH activity as an index of growth. Test compounds present at 2uM
Assay type: functional

Row | SMILES | Inhibition [%]
1 | CN(Cc1ccc(C#N)cc1)C1CCN(c2cc(NC(=O)c3cccc(F)c3)ccn2)CC1.O=C(O)C(F)(F)F | 83
2 | Cc1noc(C)c1-c1ccc2c(Nc3ccc(C#N)cc3)c(C(N)=O)cnc2c1 | 97
3 | COc1cc2c(c(Cl)c1OC)CCN(C(=O)C(F)(F)F)CC2c1ccccc1 (stereo not drawn) | 100
4 | Cc1cccc(-n2c(=O)c3c4c(sc3n3c(SCCC(C)C)nnc23)CCCC4)c1 | 90
5 | Cc1ccc2c(c1)c(C1CCN(C(=O)c3ccc([N+](=O)[O-])o3)CC1)cn2C | 97
6 | CCOc1ccccc1C(=O)N1CCc2cc3nccc(N4CCN5CCC[C@H]5C4)c3cc21 | 100
7 | Cc1nc(Nc2cc(Cl)ccc2O)nc(Nc2cc(Cl)ccc2O)c1[N+](=O)[O-] | 98
8 | CC(C)COc1ccc(C(O)C(CN2CCCCC2)c2ccccc2)cc1 (stereo not drawn) | 93
9 | Cc1cccc(CC2CC(=O)N(c3ccc([N+](=O)[O-])cc3)C2=O)c1 (stereo not drawn) | 95
10 | O=C(NCCCCCN1CCCN(C(=O)Nc2ccc(F)c(C(F)(F)F)c2)CC1)C1CC1c1ccc(Cl)c(Cl)c1 (stereo not drawn) | 90
11 | CC1=NN(c2ccc(C)c(C)c2)C(=O)C1=NNc1cccc(-c2cccc(NC(=O)OC(C)(C)C)c2)c1O | 94
12 | c1ccc(Oc2ccc(Nc3ccnc4cc(-c5csc(CNCCN6CCOCC6)n5)ccc34)cc2)cc1 | 100
13 | Cc1cccc2nc(-c3cccc(-c4cccc(NC(=O)NCc5ccccc5)c4)c3)[nH]c12 | 94
14 | Cc1c(-c2cccc(C(C)(C)NCCCN3CCCCC3)c2)cnc(N)c1C.Cl | 95
15 | Cc1nc(C)c(CC(=O)Nc2ccc(-c3cccc(-c4nc5cccc(C)c5[nH]4)c3)cc2)s1 | 100
16 | CC(=O)Nc1ccc(S(=O)(=O)N2CCN(c3nc(NC4CCCC4)c4ccccc4n3)CC2)cc1 | 88
17 | COc1cccc(-c2c(C#N)c(N)nc3c2c(C)nn3-c2ccccc2)c1O | 100
18 | COc1cccc(NC(=O)Nc2ccc(-c3oc(C(=O)NCC(c4ccccc4)N(C)C)cc3-c3ccncc3)cc2)c1.O=C(O)C(F)(F)F (stereo not drawn) | 100
19 | Cl.O=C(NC1CCN(CC2(c3ccc(Cl)cc3)CCCCC2)CC1)c1cc[nH]n1 | 98
20 | CC(C)N1CCN(C(=O)c2ccc(CN(C)CCCN3CCN(c4cccc(Cl)c4Cl)CC3)s2)CC1.Cl | 94
21 | COc1ccc(NC(=O)Nc2cc(C)nc3ccccc23)cc1Cl | 100
22 | CC(C)CCNCc1c(O)ccc2ccccc12 | 95
23 | O=C(Nc1ccc(F)c(F)c1)c1ccc(CN2CCCN(Cc3cccc(F)c3)CC2)cc1.O=C(O)C(F)(F)F | 83
24 | Cl.NC(=O)c1cccc(Nc2nccc(Nc3ccc(Oc4c(Cl)cccc4Cl)c(Cl)c3)n2)c1 | 93
25 | Fc1cccc(C=NNc2ccnc3cc(Cl)ccc23)c1 | 99
26 | Cl.c1ccc2c(NCCCCCCCCCNc3ccnc4ccccc34)ccnc2c1 | 100
27 | CC(C)CNCc1cccc(-c2cccc(CNCCCN3CCN(C)CC3)c2)c1.O=C(O)C(F)(F)F | 88
28 | COc1ccc(CCN(C)CCCCNC(=O)c2ccc(NC(=O)c3ccc(Cl)cc3)cc2)c(OC)c1 | 87

Test system: Plasmodium falciparum
Assay: GSK_TCMDC: Inhibition of Plasmodium falciparum Dd2 in whole red blood cells, using parasite LDH activity as an index of growth. Test compounds present at 2uM
Assay type: functional

Row | SMILES | Inhibition [%]
29 | O=C(O)C(F)(F)F.O=S(=O)(NCCN1CCCC1)c1ccc(-c2ccc(CNCc3ccccc3)cc2)s1 | 17
30 | CCNc1cc(C(=O)N[C@@H](Cc2ccccc2)[C@H](O)CN[C@H](C)c2ccccc2)cc(N2CCCC2=O)c1 | 99
31 | O=C(Nc1ccc(F)c([N+](=O)[O-])c1)Nc1cc(C(F)(F)F)ccc1Cl | 86
32 | CCN(CCCN1CCCC1)c1cc(C)nc(Nc2ccc(Cl)cc2)n1.O=C(O)C(=O)O | 12
33 | CS(=O)(=O)c1ccc(CCNCc2ccc(-c3ccc(CN(C(=O)C4CC(=O)c5ccccc54)C4CCN(Cc5ccccc5)CC4)cc3)nc2)cc1.O=C(O)C(F)(F)F (stereo not drawn) | 49
34 | CCN1CCCC(CNC(=O)/C(=C/C=C/c2cc3cc(Cl)c(Cl)cc3[nH]2)OC)C1 (stereo not drawn) | 89
35 | CC(CNC(=O)c1cc2c(Cl)cc(Cl)cc2[nH]1)CNc1cc(=O)c2ccccc2[nH]1.O=C(O)C(F)(F)F (stereo not drawn) | 11
36 | COc1cc2nc(Cl)nc(Nc3ccncc3)c2cc1OC.Cl | 33
37 | O=C(Nc1cccc(C(F)(F)F)c1)NC1CCN(c2ccnc3ccccc23)CC1.O=C(O)C(F)(F)F | 43
38 | Cc1ccc(/C=C/C(=O)NCCCCCN2CCN(C(=O)Nc3ccc(Cl)c(C(F)(F)F)c3)CC2)cc1 | 0
39 | Cc1cc2c(cc1C(F)(F)F)N(C(=O)Nc1cc(C(=O)NC3CCN(Cc4ccccc4)C3)cc(C(F)(F)F)c1)CC2.Cl (stereo not drawn) | 97
40 | O=C(O)C(F)(F)F.c1cc(CNCCN2CCNCC2)cc(-c2cccc(-c3nc4ccccc4[nH]3)c2)c1 | 1
41 | CN(Cc1ccc(C#N)cc1)C1CCN(c2cc(NC(=O)c3cccc(F)c3)ccn2)CC1.O=C(O)C(F)(F)F | 0
42 | Cc1noc(C)c1-c1ccc2c(Nc3ccc(C#N)cc3)c(C(N)=O)cnc2c1 | 73
43 | COc1cc2c(c(Cl)c1OC)CCN(C(=O)C(F)(F)F)CC2c1ccccc1 (stereo not drawn) | 100
44 | Cc1cccc(-n2c(=O)c3c4c(sc3n3c(SCCC(C)C)nnc23)CCCC4)c1 | 8
45 | Cc1ccc2c(c1)c(C1CCN(C(=O)c3ccc([N+](=O)[O-])o3)CC1)cn2C | 76
46 | CCOc1ccccc1C(=O)N1CCc2cc3nccc(N4CCN5CCC[C@H]5C4)c3cc21 | 58
47 | Cc1nc(Nc2cc(Cl)ccc2O)nc(Nc2cc(Cl)ccc2O)c1[N+](=O)[O-] | 83
48 | CC(C)COc1ccc(C(O)C(CN2CCCCC2)c2ccccc2)cc1 (stereo not drawn) | 89

Row | SMILES | Inhibition [%]
49 | Cc1cccc(CC2CC(=O)N(c3ccc([N+](=O)[O-])cc3)C2=O)c1 (stereo not drawn) | 1
50 | O=C(NCCCCCN1CCCN(C(=O)Nc2ccc(F)c(C(F)(F)F)c2)CC1)C1CC1c1ccc(Cl)c(Cl)c1 (stereo not drawn) | 1
51 | CC1=NN(c2ccc(C)c(C)c2)C(=O)C1=NNc1cccc(-c2cccc(NC(=O)OC(C)(C)C)c2)c1O | 21
52 | c1ccc(Oc2ccc(Nc3ccnc4cc(-c5csc(CNCCN6CCOCC6)n5)ccc34)cc2)cc1 | 99
53 | Cc1cccc2nc(-c3cccc(-c4cccc(NC(=O)NCc5ccccc5)c4)c3)[nH]c12 | 27
54 | Cc1c(-c2cccc(C(C)(C)NCCCN3CCCCC3)c2)cnc(N)c1C.Cl | 2
55 | Cc1nc(C)c(CC(=O)Nc2ccc(-c3cccc(-c4nc5cccc(C)c5[nH]4)c3)cc2)s1 | 38
56 | CC(=O)Nc1ccc(S(=O)(=O)N2CCN(c3nc(NC4CCCC4)c4ccccc4n3)CC2)cc1 | 2
57 | COc1cccc(-c2c(C#N)c(N)nc3c2c(C)nn3-c2ccccc2)c1O | 100
58 | COc1cccc(NC(=O)Nc2ccc(-c3oc(C(=O)NCC(c4ccccc4)N(C)C)cc3-c3ccncc3)cc2)c1.O=C(O)C(F)(F)F (stereo not drawn) | 99
59 | Cl.O=C(NC1CCN(CC2(c3ccc(Cl)cc3)CCCCC2)CC1)c1cc[nH]n1 | 96
60 | CC(C)N1CCN(C(=O)c2ccc(CN(C)CCCN3CCN(c4cccc(Cl)c4Cl)CC3)s2)CC1.Cl | 35
61 | COc1ccc(NC(=O)Nc2cc(C)nc3ccccc23)cc1Cl | 49
62 | CC(C)CCNCc1c(O)ccc2ccccc12 | 51
63 | O=C(Nc1ccc(F)c(F)c1)c1ccc(CN2CCCN(Cc3cccc(F)c3)CC2)cc1.O=C(O)C(F)(F)F | 12
64 | Cl.NC(=O)c1cccc(Nc2nccc(Nc3ccc(Oc4c(Cl)cccc4Cl)c(Cl)c3)n2)c1 | 17
65 | Fc1cccc(C=NNc2ccnc3cc(Cl)ccc23)c1 | 91
66 | Cl.c1ccc2c(NCCCCCCCCCNc3ccnc4ccccc34)ccnc2c1 | 100
67 | CC(C)CNCc1cccc(-c2cccc(CNCCCN3CCN(C)CC3)c2)c1.O=C(O)C(F)(F)F | 7
68 | COc1ccc(CCN(C)CCCCNC(=O)c2ccc(NC(=O)c3ccc(Cl)cc3)cc2)c(OC)c1 | 0
